Assay [1] has as its system P. falciparum NF54-pfs16-GFP early (I-III) stage gametocytes. Put plainly: relative % inhibition of viable gametocyte number; higher = more gametocytocidal. To be noted: stage: early (I-III) gametocyte, incubation 72 h. A digest of the protocol:
(§1)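 Early-stage (I/IIa, day 2) or late-stage (day 8) NF54 pfs16-GFP gametocytes were isolated by magnet and plated in 384-well poly-D-lysine imaging plates at 10% parasitaemia and 0.1% haematocrit, with compound in duplicate at 5 or 0.5 µM. After 72 h at 37°C under 5% CO2 and 5% O2, MitoTracker Red was added overnight. Confocal imaging scored elongated GFP objects whose MitoTracker signal passed a cut-off as viable gametocytes. Relative inhibition was normalised against vehicle and positive-control wells on the same plate.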

Assay [2] has as its system P. falciparum NF54-pfs16-GFP late (IV-V) stage gametocytes. The assay is described as above. To be noted: stage: late (IV-V) gametocyte, incubation 72 h. A digest of the protocol: as §1

Consider `CC(C)(C)c1ccc2c(c1)CN(Cc1ccc(Cl)cc1)CO2`, for which the relative % inhibition in assay [1] (0.5 µM) is 9.71%; in assay [1] (5 µM), 98.4%; in assay [2] (0.5 µM) it was 27.3%; in assay [2] (5 µM), 54.6%.

On to `COc1ccc(N2CCN(C(CNC(=O)CC(C)(C)C)c3ccc4c(c3)OCO4)CC2)cc1` (configuration not stated), for which the relative % inhibition worked out at 31.4% in assay [1] (0.5 µM), 24.4% in assay [1] (5 µM), 42.2% in assay [2] (0.5 µM) and 25.6% in assay [2] (5 µM).

On to `CCC(O)c1ccc(Br)cc1NC(=O)c1cccc(Cl)c1` (configuration not stated), for which the relative % inhibition in assay [1] (0.5 µM) is 3.28%; in assay [1] (5 µM), 93.3%; in assay [2] (0.5 µM) it was 12%; in assay [2] (5 µM), 28.6%.

Regarding `CCOC(=O)c1cnc2c(C)cccc2c1Nc1ccc(C(C)=O)cc1`, the relative % inhibition in assay [1] (0.5 µM) is -9.17%; in assay [1] (5 µM) it was 7.93%; in assay [2] (0.5 µM), 7.91%; in assay [2] (5 µM) it was -0.973%.

For the compound `COc1ccc(CNC2CCN(c3ccc(NC(=O)c4cccc(Cl)c4)cc3)CC2)cc1OC`, the relative % inhibition in assay [1] (0.5 µM) is -12.4%; in assay [1] (5 µM), 79%; in assay [2] (0.5 µM) it was -4.13%; in assay [2] (5 µM), -22%.

Take `CCN(CC)CCNc1ncnc2c1[nH]c1ccc(Cl)cc12`: the relative % inhibition in assay [1] (0.5 µM) came to 14.5%; in assay [1] (5 µM) it was 79.1%; in assay [2] (0.5 µM), 2.71%; in assay [2] (5 µM) it was 24.8%.

For `COc1cccc(C(=O)NC(c2ccc(C)cc2)c2cc(Cl)c3cccnc3c2O)c1` (configuration not stated), the relative % inhibition in assay [1] (0.5 µM) is 12.4%; in assay [1] (5 µM) it was 82.5%; in assay [2] (0.5 µM), 46.5%; in assay [2] (5 µM), 65.2%.

Regarding `O=C(Nc1ccc(C23CC4CC(CC(c5ccccc5)(C4)C2)C3)cc1)c1cccs1`, the relative % inhibition in assay [1] (0.5 µM) was -8.5%; in assay [1] (5 µM), 12.3%; in assay [2] (0.5 µM) it was 12.9%; in assay [2] (5 µM) it was 31.6%.

Consider `Cc1ccc2cc3c(N)c4c(C)ccc(C)c4nc3nc2c1`, for which the relative % inhibition in assay [1] (0.5 µM) came to 4.09%; in assay [1] (5 µM), 91%; in assay [2] (0.5 µM), 8.68%; in assay [2] (5 µM), 50.1%.

With `Cn1c(=O)c2cc(C(=O)NCCCN3CCCCCC3)sc2c2ccccc21`, the relative % inhibition in assay [1] (0.5 µM) was 13.6%; in assay [1] (5 µM) it was 27.4%; in assay [2] (0.5 µM) it was -1.01%; in assay [2] (5 µM), -0.0726%.

For the compound `COCCNCC(O)Cn1c2ccc(Cl)cc2c2cc(Cl)ccc21` (configuration not stated), the relative % inhibition in assay [1] (0.5 µM) was determined as 5.62%; in assay [1] (5 µM) it was 62.7%; in assay [2] (0.5 µM), 52.3%; in assay [2] (5 µM) it was 96.1%.

Turning to `CCOc1cccc(C(=O)Nc2ccc(-c3nc4ccccc4[nH]3)cc2)c1`, the relative % inhibition is 35.7% in assay [1] (0.5 µM), -17.2% in assay [1] (5 µM), 4.79% in assay [2] (0.5 µM) and 17.9% in assay [2] (5 µM).

Regarding `COc1ccc(C(=O)NC(c2ccc(Cl)cc2Cl)c2cc(Cl)c3cccnc3c2O)cc1` (configuration not stated), the relative % inhibition is 42.5% in assay [1] (0.5 µM), 107% in assay [1] (5 µM), 50.9% in assay [2] (0.5 µM) and 98.7% in assay [2] (5 µM).

Regarding `CCOc1ccc2nc(C)cc(Nc3ccc(N(C)C)cc3)c2c1`, the relative % inhibition was 15.2% in assay [1] (0.5 µM), -42.1% in assay [1] (5 µM), -6.75% in assay [2] (0.5 µM) and -10.3% in assay [2] (5 µM).

With `O=C(Nc1ccc(CN2CCOCC2)cc1)c1ccc(-c2cc(Cl)ccc2Cl)o1`, the relative % inhibition in assay [1] (0.5 µM) is -3.41%; in assay [1] (5 µM), 20.9%; in assay [2] (0.5 µM) it was -18.1%; in assay [2] (5 µM), 21.4%.

As to `CCOC(=O)c1cnc2ccc(Cl)cc2c1NCCCN(C)C`, the relative % inhibition in assay [1] (0.5 µM) was 3.83%; in assay [1] (5 µM), 74.3%; in assay [2] (0.5 µM), -21.7%; in assay [2] (5 µM) it was -1.78%.

As to `COc1ccc(CCN2C(=O)c3[nH]nc(-c4cc(Cl)c(C)cc4O)c3C2c2ccccc2F)cc1` (configuration not stated), the relative % inhibition is 1.69% in assay [1] (0.5 µM), -0.844% in assay [1] (5 µM), 30.2% in assay [2] (0.5 µM) and 51.9% in assay [2] (5 µM).

As for `COc1ccc(C=C2SC(Nc3ccccc3)=NC2=O)cc1`, the relative % inhibition stood at 11.7% in assay [1] (0.5 µM), 17.7% in assay [1] (5 µM), 47.2% in assay [2] (0.5 µM) and 61.6% in assay [2] (5 µM).

Turning to `CC(C)=CCN1CCC(C(=O)Nc2ccc(-c3nc4ccccc4[nH]3)cc2)CC1`, the relative % inhibition in assay [1] (0.5 µM) was 3.42%; in assay [1] (5 µM) it was 74.1%; in assay [2] (0.5 µM) it was 16.4%; in assay [2] (5 µM) it was -15.7%.

`O=C(O)C1Cc2c([nH]c3ccccc23)C(c2ccc(Cl)cc2Cl)N1` (configuration not stated): the relative % inhibition in assay [1] (0.5 µM) is -10.4%; in assay [1] (5 µM), -20.9%; in assay [2] (0.5 µM), 6.2%; in assay [2] (5 µM), 1.16%.

As to `COCCn1c(C)nc2ccccc2c1=O`, the relative % inhibition came out at 9.29% in assay [1] (0.5 µM), 10.1% in assay [1] (5 µM), 43.2% in assay [2] (0.5 µM) and 16.8% in assay [2] (5 µM).

As for `COc1ccc(C(=O)Nc2nonc2-c2ccc(OC)c(OC)c2)cc1Cl`, the relative % inhibition in assay [1] (0.5 µM) came to 33.4%; in assay [1] (5 µM) it was 31.6%; in assay [2] (0.5 µM), 13.1%; in assay [2] (5 µM), 59.1%.

For the compound `CC(C)OCc1cc(CN2CCN(c3cccc(Cl)c3)CC2)c(O)c2ncccc12`, the relative % inhibition in assay [1] (0.5 µM) was 10.9%; in assay [1] (5 µM), 96.4%; in assay [2] (0.5 µM), 8.7%; in assay [2] (5 µM), 98.4%.

For the compound `O=C(Nc1ccccc1O)c1ccc(Oc2cccc(C(=O)Nc3ccccc3O)c2)cc1`, the relative % inhibition in assay [1] (0.5 µM) worked out at 20.5%; in assay [1] (5 µM), 50.6%; in assay [2] (0.5 µM), 14.1%; in assay [2] (5 µM) it was 8.35%.

For the compound `COc1ccc(Nc2cc(C)nc(NCc3ccccc3)n2)cc1`, the relative % inhibition in assay [1] (0.5 µM) was -3.8%; in assay [1] (5 µM), 26.6%; in assay [2] (0.5 µM) it was -3.1%; in assay [2] (5 µM) it was 36%.

For the compound `CCCCCCn1c(=N)n(CC(O)COc2cccc(C)c2)c2ccccc21` (configuration not stated), the relative % inhibition in assay [1] (0.5 µM) was 23%; in assay [1] (5 µM) it was 52%; in assay [2] (0.5 µM), -12.2%; in assay [2] (5 µM) it was 103%.

Consider `CCCCc1c(C)nc2c(OC)cccc2c1O`, for which the relative % inhibition is 12.7% in assay [1] (0.5 µM), -0.633% in assay [1] (5 µM), 35.7% in assay [2] (0.5 µM) and 63.9% in assay [2] (5 µM).

`CC(=O)NCCc1nc2ccccc2n1Cc1ccc(C(C)C)cc1`: the relative % inhibition in assay [1] (0.5 µM) was 8.03%; in assay [1] (5 µM), 50.5%; in assay [2] (0.5 µM) it was -8.38%; in assay [2] (5 µM), 2.88%.

As for `COc1cc(OC)c(N(C)C(=O)c2cc3c(s2)-c2ccccc2S(=O)(=O)C3)cc1Cl`, the relative % inhibition turned out to be 52.2% in assay [1] (0.5 µM), 93.9% in assay [1] (5 µM), 28.5% in assay [2] (0.5 µM) and 44.6% in assay [2] (5 µM).

Regarding `Cc1cc(C)c2c(c1)OCN(Cc1ccccc1Cl)C2`, the relative % inhibition in assay [1] (0.5 µM) was found to be 59.9%; in assay [1] (5 µM), 93.6%; in assay [2] (0.5 µM), 31.1%; in assay [2] (5 µM), 47.8%.

As to `Cc1cc(Nc2ccc(OCc3ccccc3)cc2)nc2cc(O)ccc12`, the relative % inhibition is 12.6% in assay [1] (0.5 µM), 95.1% in assay [1] (5 µM), 35.1% in assay [2] (0.5 µM) and 78.3% in assay [2] (5 µM).

In the case of `O=C(Cc1ccccc1)NC(c1ccc(Cl)cc1)c1c(O)ccc2ccccc12` (configuration not stated), the relative % inhibition came to 14.2% in assay [1] (0.5 µM), 104% in assay [1] (5 µM), 1.94% in assay [2] (0.5 µM) and 27.6% in assay [2] (5 µM).

Consider `COc1ccc(Br)cc1C1Nc2ccc3ccccc3c2C2=C1C(=O)CC(c1ccccc1)C2` (configuration not stated), for which the relative % inhibition in assay [1] (0.5 µM) stood at 27.7%; in assay [1] (5 µM), 70.3%; in assay [2] (0.5 µM), 2.99%; in assay [2] (5 µM) it was 16.2%.

The record behind these values is the supplement of paper PMC3842684.
